The list is not random: actives were taken first. Their share in the collection is about 12%.
Sm TGR block: qHTS Assay for the Inhibitors of Schistosoma Mansoni Peroxiredoxins. purified TGR, DTNB reduction, TNB absorbance 405 nm. 360,000 tested, 3% active. AID 485364, 2010. Potency, µM (titrated, usually from 114 µM), actives largely listed as inhibitors. Schistosoma mansoni thioredoxin glutathione reductase (TGR), Q962Y6; active means well fitted inhibition curve with a large enough effect; inconclusive means small, poorly fitted or top-dose-only effect; inactive means no such curve, though single readings can be large or run the other way; further: nearly all actives have a fitted effect of over 60% in size
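Kinetic colorimetric format: TGR-catalysed, NADPH-driven DTNB reduction monitored via TNB absorbance. Enzyme dispensed at 20 nM; compound exposure 15 min at room temperature before reaction start.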
Shiga toxin inh: A qHTS for Small Molecule Inhibitors of Shiga Toxin. Vero cells, Shiga toxin protein synthesis inhibition reporter. inhibition, % at 38.7 µM. 290,000 tested, 9.2% active; in the data active means inhibition mostly above about 28%, no sharp cut-off; inactive means mostly below about 43%
Cycloheximide cs: Cycloheximide Counterscreen for Small Molecule Inhibitors of Shiga Toxin. cell reporter, cycloheximide protein synthesis inhibition counterscreen. 300,000 tested, 12% active. AID 2314, 2010. max response, %; in the data active means max response mostly above about 13%, no sharp cut-off; inactive means mostly below about 14%; further: read at 38.3 µM for the half of the compounds with a filed dose
FMDV antiviral: High Throughput Screening for Foot and Mouth Disease Virus Antivirals. AID 1159524, 2015. FMDV antiviral cell-based qHTS. 410,000 tested, 1.2% active. Potency, µM (highest dose often 57.9 µM), actives largely listed as inhibitors; calls by dose curve; tested in HEK293T cells; further: read-out not given here; nearly all actives have a fitted effect of over 45% in size
Numbers stand for hits; 0 = inactive; ? = inconclusive; - = no result shown; ! = not active in a repeat; [ ] = another dose, or the depositor's remark.

SMILES	Sm TGR block	Shiga toxin inh	Cycloheximide cs	FMDV antiviral
COc1ccc(NC(C)=O)c(C)c1	0	0	0	0
S=C(Nc1ccc2nsnc2c1)NC1CCCCC1	?	88	59	0
Cc1cc(C)c2c(-c3ccc(-c4ccc(C(F)(F)F)cc4)cc3)cc(=O)oc2c1	-	0	0	-
CCCc1cc(=O)oc2cc(C)c3c(C(C)(C)C)coc3c12	0	-	-	?
O=c1[nH]c(-[n+]2ccc3ccccc3c2)c(/C=N/N=C(\[O-])c2ccccc2)s1	0	0	17	0
O=C(NCCc1c[nH]c2ccccc12)Nc1ccccc1	0	0	24	0
Cc1ccc(N2C(=O)N(CC(=O)C(C)(C)C)c3ccccc3S2(=O)=O)cc1C	0	-	-	0
CCOC(=O)CCCCC(=O)c1[nH]c(=O)[nH]c1CSc1nc(C)cc(C)n1	0[11.4 µM]	0	0	0
CCN(CC)c1ccc(/C=N/NC(=O)c2ccco2)c(O)c1	0	75.7	37.5	0
CCCc1c(NC(=O)Nc2ccc(F)cc2)cnn1-c1ccccc1	0	45	23	0
Cc1cccc(NC(=S)NCCc2c[nH]c3ccccc23)c1	0	0	0	0
O=c1c2ccccc2nc2n1CCS2(=O)=O	22µM	0	0	32µM
O=C(c1ccc(COc2ccccc2Cl)o1)N1CCN(c2ccccc2)CC1	0	0	0	0
CCn1c(C)nc2cc(C(=O)NNC(=S)NC(=O)c3ccccc3)ccc21	0	0	0	0
CC(C)Oc1ccc(-c2cc(C(=O)NCCN3CCOCC3)c3ccccc3n2)cc1	0	0	30	0
O=C(C#Cc1ccccc1)Nc1ccccc1F	0	0	34	0
C[C@H]1c2cccc(O)c2C(O)=C2C(=O)[C@]3(O)C(O)=C(C(N)=O)C(=O)[C@@H](N(C)C)[C@@H]3[C@@H](O)[C@@H]21	0	0	10!	0
COc1ccc(OCc2cc(C(=O)NCCc3ccccc3)no2)c(Cl)c1	0	0	0	0
COc1ccc(NC(=O)c2cccc(OS(=O)(=O)N(C)C)c2)cc1	-	105	44	0
COc1ccc(Cl)cc1NC(=O)Nc1ccccc1SC	0	0	0	0
Cc1nc(C2COc3ccccc3O2)sc1C(=O)O (stereo not given)	0	70.7	13.1	0
Cc1ccc(NC(=O)C(=O)NN)cc1	0	0	0	0
CN(C)S(=O)(=O)Oc1cccc(C(=O)Nc2ccc(Cl)c(Cl)c2)c1	0	117	72	0
O=C(Cn1c(=O)n(Cc2ccc3c(c2)OCO3)c(=O)c2ccc(C(=O)NC3CCCCC3)cc21)Nc1ccccc1F	0	-	-	0
COc1ccc(NC(=O)c2cncc(Br)c2)cc1S(=O)(=O)N1CCCCC1	0	0	0	20µM
SMILES	Sm TGR block	Shiga toxin inh	Cycloheximide cs	FMDV antiviral
CCc1cccc(C)c1NC(=O)c1cc(S(=O)(=O)N2CCCCCC2)cn1C	0	-	-	?
CCCCn1c(NC(=O)c2ccco2)c(C(=O)OCC)c2nc3ccccc3nc21	25µM	0	0	-
CCCCC(=O)OCc1cc(=O)n2nc(C3CCCCC3)sc2n1	0	-	-	0
C#CCNC(=O)C1=C[C@H](c2ccccc2)C[C@H](OCCCCO)O1	14µM	0	0	0
Cc1ccccc1CNC(=O)Nc1cccs1	0	66.0	50.8	0
Cc1cc(C)c2c(N)c(C(=O)NN)sc2n1	0	78	45	0
COC(c1ccccc1)c1nnc(CCC(=O)N2CCN(Cc3cccs3)CC2)o1 (stereo not given)	0	0	0	0
COCC(C)OC(=O)c1c(N)n(Cc2ccco2)c2nc3ccccc3nc12 (stereo not given)	10µM	0	0	0
O=C(Nc1ccc(F)cc1)Nc1ccccc1F	-	109	65	0
COc1ccc(-c2nc(CS(=O)CC(=O)NC3CCCC(C)C3C)c(C)o2)cc1OC (stereo not given)	13µM	0	0	0
Cc1ccccc1C[C@H](C(=O)O)N1C(=O)c2ccc(C(=O)O)cc2C1=O	0	0	0	-
CCCCN(C(=O)C1CCC(CNS(=O)(=O)c2cccc3nsnc23)CC1)c1ccccc1 (stereo not given)	0	-	-	?
CC1(C)Cc2c(cnn2-c2ccc(F)cc2)C(NC(=O)C2=NNC(=O)CC2)C1 (stereo not given)	0	39	29	0
CCn1c(C)nc2cc(C(=O)NNC(=O)c3ccc(C)cc3)ccc21	0	-	-	0
CC1(C)Cc2c(cnn2-c2cccc(F)c2)C(NC(=O)CCc2cnccn2)C1 (stereo not given)	0	0	41	0
N#C/C(=C\c1ccc(Cl)cc1)C(=O)NCC1CCCO1 (stereo not given)	0	-	-	0
CC(C)c1ccc(NC(=S)NC2CCCCCC2)cc1	0	69	32	0
CNC(=O)Nc1ccccc1F	0	0	0	0
O=C(C1CCCN(S(=O)(=O)c2cccc3nsnc23)C1)N1CCN(c2ccccc2Cl)CC1 (stereo not given)	0	-	-	25µM
COC(c1ccccc1)c1nnc(CCC(=O)N2CCCCCCC2)o1 (stereo not given)	0	0	11	0
COc1ccc(-c2nc3n(n2)C(c2ccc(OC)cc2)C(C(=O)Nc2cccnc2)=C(C)N3)cc1 (stereo not given)	0	-	-	0
CCc1ccc(CNC(=O)CCCN2C(=O)CCn3nc(-c4cccn4C)cc32)cc1	0	-	-	0
COc1cc(O)c(C(CC(=O)N2CCCCC2)c2cc(OC)c(OC)c(OC)c2)c(OC)c1 (stereo not given)	0	81!	47!	0
COc1ccc(C)cc1S(=O)(=O)N1CC(C)OC(C)C1 (stereo not given)	0	0	38	0
CCc1ccccc1-n1c(C)nc2cc(C(=O)NCCc3ccc(Cl)cc3)ccc21	0	-	-	0
SMILES	Sm TGR block	Shiga toxin inh	Cycloheximide cs	FMDV antiviral
O=c1c2cc3c(cc2n(Cc2ccc(Cl)cc2)c(=O)n1Cc1nc(-c2ccccc2)no1)OCO3	0	-	-	0
CCN1CCC(O)(/C=C/c2ccc(C(C)C)cc2)C(C(=O)/C=C/c2ccc(C(C)C)cc2)C1 (stereo not given)	-	-	-	32µM
Cc1ccc(NC(=O)c2sc3nc(C)cc(C)c3c2N)cc1	0	125	51	0
O=C(NCc1cccs1)Nc1cccc(Cl)c1	-	-	-	0
O=C(NN1C(=O)C2C3C=CC(O3)C2C1=O)c1cccc(Br)c1 (stereo not given)	22µM	0	0	0
COc1ccc(N2CCN(C(=O)C3CCN(S(=O)(=O)c4cnc[nH]4)CC3)CC2)cc1	0	-	-	0
Cc1ccccc1CNC(=O)c1sc2ncnc(N(C)C3CCCCC3)c2c1C	0	-	-	0
CCc1cc2c(cc3c(=O)n(CCCC(=O)NCc4ccccc4Cl)nc(CC)n32)s1	0	-	-	0
O=C(Nc1ccccc1)C1=C[C@H](C2CC2)C[C@H](OCCCCO)O1	0	104	28	0
O=C(NC1CC1)C1=C[C@@H](c2coc3ccccc3c2=O)C[C@@H](OCCCCO)O1	45µM	0	0	0
Cc1cc(C(=O)O)ccc1N/C=C1\CCCC(C)C1=O (stereo not given)	0	0	0	?
O=C(O)c1cc2cc(OCc3ccccc3)ccc2[nH]1	0	0	0	-
COc1ccc(NC(=S)NC(NC(=O)CF)C(Cl)(Cl)Cl)c([N+](=O)[O-])c1 (stereo not given)	40µM	0	0	0
COCCn1c(=O)c(-c2ccc(OC)cc2)nc2cnc(N3CCOCC3)nc21	-	-	-	0
CCc1ccc(NC(=O)Cn2c(=O)n(CCc3ccccc3)c(=O)c3sc4ccccc4c32)cc1	0	-	-	0
O=C(CSc1cccs1)Nc1ccc2ccccc2c1	0	125	46	0
O=C(Nc1ccc(F)cc1F)c1ccc(CN2CC(=O)N3CCCCC3C2=O)cc1 (stereo not given)	0	-	-	0

Bioassay records (PubChem BioAssay)
